# Source: PubChem BioAssay (National Center for Advancing Translational Sciences (NCATS))
# Rows were chosen to be rich in hits. Some 1.2% of all compounds tested hit in one or more screens of this group.
# LmPK inhibitor: inhibitors of Leishmania mexicana pyruvate kinase | Potency, µM (top dose mostly 57.5 µM), inactives show at the highest dose activity change, negative = inhibition, most hits filed as inhibitors | purified LmPK, Kinase-Glo ATP luminescence, 1 h | Q27686 | AID 1721 | 0.37% of 290,000 active; further: on the % scale 0 is the no-effect control and ±100 the full control effect
#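 0.1 nM LmPK, 0.5 mM PEP, 0.1 mM ADP; 50 mM imidazole pH 7.2, 7 mM MgCl2, 50 mM KCl; 1 h RT. Kinase-Glo luminescence readout, normalized to no-enzyme (full inhibition) and uninhibited wells.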
# Giardia FBPA inh-1: Giardia lamblia aldolase inhibition; A8B2U2; purified Giardia FBPA; Potency, µM (top dose mostly 59.6 µM), without a hit: at the top dose activity, negative = inhibition, most hits filed as inhibitors; 0.71% of 290,000 active; AID 2451; further: on the % scale 0 is the no-effect control and ±100 the full control effect; nearly all actives have a fitted effect of over 55% in size
#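 Giardia FBPA (40 nM reagent) was preincubated 10 min at RT with compound (up to 57.5 uM final), then substrate plus GAPDH/TPI/NAD/arsenate coupling system with diaphorase/resazurin was added; resorufin fluorescence (525/598 nm) was read after 20 min.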
# TbPYK inhibitor: T. brucei pyruvate kinase inhibition; Q57TT1; TbPYK enzyme, Kinase-Glo Plus ATP luminescence, 45 min; Potency, µM (doses to about 76.8 µM), inactives show at the highest dose activity, negative = inhibition, usual class: inhibitors; 0.12% of 410,000 active; further: on the % scale 0 is the no-effect control and ±100 the full control effect; nearly all actives have a fitted effect of over 50% in size
#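 Enzyme and substrate buffer are dispensed first and compound is pin-transferred. ADP at 130 uM final then starts the reaction, which runs 45 min at room temperature. Detection reagent is added for 10 min before luminescence is imaged.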
# AMA1 RON2 block: AMA1-RON2 (P. falciparum) interaction inhibition | AlphaScreen AMA1-biotinylated RON2 peptide binding | Potency, µM (top dose mostly 58.2 µM), without a hit: at the highest dose activity change, negative = inhibition, usual class: inhibitors | 0.2% of 360,000 active | AID 720542;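 further: 0% = vehicle wells and -100% = peptide control; nearly all actives have a fitted effect of over 45% in size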
#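 AMA1 (3D7) with his tag at 25 nM final met compounds first, then biotinylated RON2 peptide at 25 nM; detection used donor plus acceptor beads, 10 µg/mL apiece, read by AlphaScreen after 30 min at room temperature.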
# NS1 inh: inhibitors of influenza NS1 protein function; Potency, µM (top dose mostly 46.1 µM), without a hit: top-dose activity, positive = more growth; 0.4% of 270,000 active; AID 2326; calls by dose curve; further: actives are rising curves; nearly all actives have a fitted effect of over 50% in size
#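 Growth recovery, yeast-based: influenza A NS1 expressed in S. cerevisiae causes slow growth, and suppressors are detected by OD600. The parent strain without NS1 is used as positive control.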
# Giardia growth: blocks growth of Giardia lamblia trophozoites | shares compounds with Giardia FBPA inh-1 | Giardia lamblia trophozoite growth inhibition | Potency, µM (highest dose often 57.5 µM), for the others: at the top dose activity change, negative = inhibition, hits mostly inhibitors | 5% of 1,500 active | AID 2785;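 further: trophozoites exposed to compound for 48 h at 37 °C; on the % scale 0 is the no-effect control and ±100 the full control effect; nearly all actives have a fitted effect of over 70% in size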
# Mammal cell tox: counter-screen for Giardia aldolase inhibitors: mammalian cell toxicity. shares compounds with Giardia FBPA inh-1. mammalian cell viability counter-screen, qHTS. Potency, µM (series often up to 57.5 µM), inactives show at the highest dose viability change, negative = toxicity, usual class: inhibitors. 4% of 1,500 active. AID 2786;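 further: Chinese hamster ovary cells used as mammalian cytotoxicity surrogate; viability measured as cellular ATP by luminescence; compound exposure lasted 48 h before reading; on the % scale 0 is the no-effect control and ±100 the full control effect; nearly all actives have a fitted effect of over 60% in size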
# Giardia FBPA inh-2: confirmation of Giardia fructose-bisphosphate aldolase inhibitors | 5% of 1,500 active | AID 2787 | shares compounds with Giardia FBPA inh-1 | purified Giardia aldolase enzyme activity, qHTS | Potency, µM (top dose mostly 57.5 µM), for inactives: at the top dose activity change, negative = inhibition, usual class: inhibitors; further: on the % scale 0 is the no-effect control and ±100 the full control effect; nearly all actives have a fitted effect of over 45% in size
# Rabbit FBPA inh: blocks rabbit muscle aldolase in Giardia aldolase selectivity test; Rabbit muscle FBPA enzyme inhibition, selectivity counter-screen; Potency, µM (doses to about 57.5 µM), without a hit: top-dose activity, negative = inhibition, hits mostly inhibitors; 4% of 1,500 active; shares compounds with Giardia FBPA inh-1; further: on the % scale 0 is the no-effect control and ±100 the full control effect; nearly all actives have a fitted effect of over 60% in size
# Target sequence (P00883 whole entry, looked up): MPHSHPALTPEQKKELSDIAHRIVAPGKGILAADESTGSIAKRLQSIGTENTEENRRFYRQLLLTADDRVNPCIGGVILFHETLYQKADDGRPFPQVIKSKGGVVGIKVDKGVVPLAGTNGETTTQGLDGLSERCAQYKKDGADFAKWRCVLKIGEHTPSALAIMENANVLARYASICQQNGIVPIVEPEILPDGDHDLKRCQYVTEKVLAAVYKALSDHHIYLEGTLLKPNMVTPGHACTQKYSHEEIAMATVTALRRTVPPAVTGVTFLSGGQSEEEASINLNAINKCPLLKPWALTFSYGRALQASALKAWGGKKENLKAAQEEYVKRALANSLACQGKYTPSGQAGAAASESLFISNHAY
# GAPDH coupling: GAPDH inhibition flagged for Giardia aldolase hits. shares compounds with Giardia FBPA inh-1. GAPDH coupling enzyme counterscreen, biochemical, qHTS. Potency, µM (highest dose often 57.5 µM), without a hit: top-dose activity change, negative = inhibition, usual class: inhibitors. 6% of 1,500 active; further: on the % scale 0 is the no-effect control and ±100 the full control effect; nearly all actives have a fitted effect of over 55% in size
# * marks the source's active call; other numbers are inactive results; ? = inconclusive; / = no result given; [ ] = dose if it differs, or a comment. Unless noted, the call rests on the fitted dose curve; in most records, active means well fitted curve in the direction sought with a large enough effect; inconclusive means small, poorly fitted or top-dose-only effect, or another doubt; inactive means no such curve, though single readings can be large; an effect the other way counts as inactive or inconclusive. Potency means the concentration at half of the fitted maximal effect.
SMILES,LmPK inhibitor,Giardia FBPA inh-1,TbPYK inhibitor,AMA1 RON2 block,NS1 inh,Giardia growth,Mammal cell tox,Giardia FBPA inh-2,Rabbit FBPA inh,GAPDH coupling
Cc1nc2cnc(N3CCN(C)CC3)nc2n(-c2ccccc2)c1=O,/,5%,/,/,/,/,/,/,/,/
O=C(/C=C/c1ccccc1)NC(=S)N1C[C@H]2C[C@H](C1)c1cccc(=O)n1C2,-1%,?,-11%,43%,10%,/,/,/,/,/
O=C(O)/C=C/c1ccccc1,/,/,4%,/,/,/,/,/,/,/
C(=C\c1ccccc1)/CN1CCN(Cc2ccc3c(c2)OCO3)CC1,-3%,7.9µM*,0%,?,14%,-20%,7%,9%,0%,17%
O=c1c(-c2ccc(O)cc2)coc2cc(O)cc(O)c12,-3%,4%,-6%,8%,-4%,/,/,/,/,/
NC(CSSCC(N)C(=O)O)C(=O)O (stereo unspecified),/,0%,1%,/,/,/,/,/,/,/
Cc1cccnc1Nc1nc(-c2ccc(O)c(O)c2)cs1,-4%,10µM*,-16%,-11%,?,-18%,-3%,-19%,-29%,-14%
CC1=CC(=O)NP(=O)(Oc2ccc3ccccc3c2)N1 (stereo unspecified),-7%,16µM*,?,0%,-47%,?,10%,-17%,7%,12%
O=C(CSc1cccc[n+]1[O-])Nc1ccccc1Oc1ccccc1,-2%,6.3µM*,-4%,24%,/,8%[38.3 µM],20µM*,-20%,-5%,-9%
NNc1ccc(Cl)nn1,0%,20µM*,-3%,75%,-3%,12%,-1%,-5%,0%,-17%
O=c1cc(CSc2n[nH]c(-c3ccccc3)n2)[nH]c2ccccc12,/,/,-7%,/,/,/,/,/,/,/
c1ccc(-c2cn(C[C@H]3CC[C@@H]([C@@H]4CC[C@H](Cn5cc(-c6ccccc6)nn5)O4)O3)nn2)cc1,1%,0%,1%,0%,6%,/,/,/,/,/
COc1ccc(C2/C=C\CN(C(=O)CC(C)(C)C)C(C)C(=O)N2Cc2ccc(F)cc2)cc1 (stereo unspecified),/,2%,/,/,/,/,/,/,/,/
COc1cc(OC)cc(C(=O)NC(=S)N2C[C@H]3C[C@H](C2)c2cccc(=O)n2C3)c1,-1%,11µM*,-9%,93%,-4%,18%,12%,6%,-2%,13%
COc1ccccc1N1CCN(CC(=O)Nc2ccc3c(c2)OCCO3)CC1,-2%,18µM*,-6%,?,/,61%,1%,7%,8%,8%
CN(C)C(=S)SSC(=S)N(C)C,1%,40µM*,4.5µM*,-2%,9%,14µM*,4.5µM*,?,?,40µM*
CN(CC(=O)NCc1ccc(F)cc1)Cc1ccc(Br)cc1,5%,-3%,4%,-9%,-4%,/,/,/,/,/
COC(=O)[C@@]1(Cc2ccc(OC)cc2)[C@H]2c3cc(C(=O)N(C)C)n(Cc4ccc(C)o4)c3C[C@H]2CN1C(=O)c1ccccc1,/,-6%,/,/,/,/,/,/,/,/
COC(=O)c1cccnc1NC(=S)NNC(=O)c1ccncc1,2%,7.1µM*,/,79%,-2%,65%,20%,-7%,8%,-20%
